The supplement of paper PMC3334620
In all, about 33,000 sequences were measured (“E-score (-0.5 to 0.5)”: median about -0.054, highest 2% from about 0.35 on). This excerpt belongs to a sample that is enriched for the highest values.

What follows are sequences tested against T1, Stb5 (UniProt P38699) (assay: PBM E-score (8-mer binding enrichment) (E-score (-0.5 to 0.5)); higher = stronger / more preferred TF binding). Conditions: protein concentration: 200 nM; construct: GST-full length.
T1 sequence: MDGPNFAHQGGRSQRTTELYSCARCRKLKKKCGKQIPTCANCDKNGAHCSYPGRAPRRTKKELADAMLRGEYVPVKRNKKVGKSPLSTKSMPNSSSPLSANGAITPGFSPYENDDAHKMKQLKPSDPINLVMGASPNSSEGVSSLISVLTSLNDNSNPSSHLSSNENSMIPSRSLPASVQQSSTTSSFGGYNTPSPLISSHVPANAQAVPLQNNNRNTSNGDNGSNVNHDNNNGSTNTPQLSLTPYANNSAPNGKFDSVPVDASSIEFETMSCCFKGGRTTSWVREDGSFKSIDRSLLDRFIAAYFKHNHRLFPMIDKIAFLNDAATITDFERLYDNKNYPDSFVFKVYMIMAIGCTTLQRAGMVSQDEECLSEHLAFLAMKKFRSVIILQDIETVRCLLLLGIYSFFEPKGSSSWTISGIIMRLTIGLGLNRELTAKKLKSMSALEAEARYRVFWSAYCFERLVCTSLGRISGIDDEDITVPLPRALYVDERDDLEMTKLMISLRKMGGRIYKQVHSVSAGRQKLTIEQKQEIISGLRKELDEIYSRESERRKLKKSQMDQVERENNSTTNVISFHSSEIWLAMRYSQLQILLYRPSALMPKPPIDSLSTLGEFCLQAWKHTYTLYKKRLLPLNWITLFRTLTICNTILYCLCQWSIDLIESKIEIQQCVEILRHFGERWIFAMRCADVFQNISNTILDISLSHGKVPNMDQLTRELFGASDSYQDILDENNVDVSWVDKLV
Procedure, shortened: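 Full-length yeast transcription factors or their DNA-binding domains, GST-tagged and expressed with PURExpress, were applied at about 100-200 nM to universal all-10-mer Agilent arrays. These arrays had been made double-stranded by primer extension on fresh or once-stripped slides. Detection used fluorescent anti-GST, normalisation used masliner, and E-scores for ungapped eight-base words pooled with reverse complements came from the Universal PBM Analysis Suite.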

Sequence | PBM E-score
CGGTGTAA | 0.438
TACCCCAA | -0.157
AAGTCCGC | 0.46
GAACCGCC | 0.187
GGACAAAC | 0.0886
AGGCGGCA | 0.238
AAATCCCG | 0.411
ACGTGCGA | -0.0649
GGTGCTAA | 0.358
AGCGGCGG | 0.401
AGGCGATA | -0.0449
AGGCCCGC | 0.36
CTAAGCCC | 0.324
CGGGGGAA | 0.257
GGGAGTCA | -0.163
ATCTCCAG | 0.0194
CAACACTG | -0.305
CAGTCGGA | 0.292
ACGCTGCT | -0.0899
AAGATCGC | -0.0115
CGGTCGGC | 0.352
AGGAGCAT | -0.255
AGGGGCGG | 0.36
GAAGAATA | -0.123
AAGCGCCG | 0.396

Sequence | PBM E-score
GGGAGTGA | -0.0152
ACACACCC | 0.0669
GGGACATA | 0.132
AGCGGTAC | 0.347
CGGAGTGA | 0.391
ACTCCGAT | 0.344
GGGAAATA | 0.134
CGGAGCTA | 0.446
AACCGTGT | -0.115
AACCTCCT | -0.234
AACACCAG | 0.011
AAAAGCAT | -0.0942
CAGCAGTC | -0.115
CGACGGAA | 0.262
ACGCCTAG | -0.0889
CGACTTAA | -0.0485
AGACCAGA | -0.27
ACTGTGCT | -0.241
CTCTAATA | -0.188
AAGTAGGT | 0.00443
CGGACCTA | 0.466
CGCTCCGC | 0.164
AAGTCGGT | 0.324
AACGGACA | 0.298
AAATGCCG | 0.435

Sequence | PBM E-score
TGGAGACA | -0.254
CACTACCC | -0.179
AGACGCCC | 0.0667
CGGACACG | 0.232
GCGGCACA | 0.173
GGTCCGAA | 0.328
GCCCTTAA | 0.191
CAGATCGG | 0.29
AAGCCGTC | 0.243
GAGCTCGA | -0.257
CGACTAAC | 0.00814
GCCGATCC | 0.207
ATCGCCAG | -0.0866
CGTGTAAC | 0.134
AAACGAAC | -0.193
ATACATTC | -0.228
ACCTCACA | -0.181
ATTCCGAC | 0.254
CTCCAGCC | -0.15
AGAGGTAC | -0.205
ACGGAGCG | 0.299
AGGTGTGA | 0.00067
TCTGAGCA | -0.254
ATAGCACA | -0.124
GCACCGTA | 0.248

Sequence | PBM E-score
AAGTAGCG | 0.0894
CTCATCGC | -0.0444
GTCGGAGA | 0.373
ACTCCGTC | 0.367
GACCGGAA | 0.21
GCCGACGC | 0.316
AATCACCG | 0.441
CTACATGC | -0.179
AATATTAA | 0.0579
AGGACCAA | -0.115
AACCACCA | -0.124
GTCGGTCA | 0.259
CAGAGTAC | -0.0917
CCTGACCA | -0.291
CCGCCGTA | 0.381
GCGCCGCA | 0.268
ACCAGGCA | -0.187
CACACCGG | 0.327
GGACCGCC | 0.288
CCACCGGC | 0.322
AGGCGACG | -0.112
CCGGCACC | 0.278
CAGTCCGA | 0.273
AATCGCCC | -0.00317
AAAACCCT | -0.074

Sequence | PBM E-score
ACGTCCGA | 0.333
AATACCGG | 0.417
CGGTCGGA | 0.313
ACAGAATC | -0.16
ACCGTCGG | 0.392
AACTTCTT | -0.0358
GGCCGCTA | 0.299
AGCCTGCC | -0.229
CGGCTTTC | 0.061
GTCCGCCA | 0.4
AACCGCCC | 0.107
GAGTAGCC | -0.178
CTGCATCA | -0.327
GCCGCGGA | 0.299
ATAGTCAC | -0.0899
GGTACCGA | 0.286
ACGGTCAA | 0.126
AGCCGGCC | 0.111
CCCCGCTC | 0.371
CGCTGTTA | 0.445
ACTGCGGC | 0.168
CGCAGCAG | -0.0406
ACGGGTAG | -0.0642
AAGGCTTG | -0.305
CGCGGTTC | 0.205

Sequence | PBM E-score
CCCCCGCA | 0.154
TAGCCCGA | 0.171
AGATTTTA | 0.0159
AGGAAGTA | 0.0105
ACTCGTCA | -0.163
ACAGGATC | -0.312
CCTGAGCG | -0.0867
ACGGCACT | 0.427
CGGGCGGA | 0.359
AGGCGGGA | 0.234
GACCGCAC | 0.18
GCCTCCTA | -0.0585
GCCAGCGC | -0.00309
GAATCGAA | -0.175
AATACTCC | 0.173
CCGACGCC | 0.315
AACCTTGC | -0.0575
CGGTTTTA | 0.41
GGGTGCCA | -0.012
AATGCCGT | 0.425
AGCGCCCG | 0.198
GGGGAATA | 0.174
ATAGCACC | 0.396
GACCGTCC | 0.21
GTCGGATA | 0.371

Sequence | PBM E-score
CATAGAAG | -0.126
CTTTCACA | -0.0931
CACCCCGC | 0.394
AGGACGTA | -0.182
CAGCAGGG | -0.0502
ATCACCGG | 0.37
ACAATGAA | -0.0923
AACCCTTA | -0.147
GGTATGTA | 0.18
AGTCCGAG | 0.237
CAGCAAGG | -0.369
CACCGGCG | 0.417
CGGTACCA | 0.39
GCGGTGCC | 0.387
GGAGTTTA | 0.362
CGTCCGCC | 0.338
AACACCCA | -0.0193
CTGATTAC | -0.0945
AGAATGAT | -0.254
CTCGGTGC | 0.148
GGCCCGAA | 0.149
GCGGTGGA | 0.177
